Counter-ions that a name gives are not always drawn. ± gives the standard deviation.
What was measured:
[1] = tested on: THP-1; test: THP-1 cell loss relative to DMSO control; higher = more host cell loss (toxicity); extreme values may be limits of the assay; conditions: 10 µM; 4 days; infection: M. tuberculosis H37Rv
Experimental: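 OICR kinase inhibitor library screened in duplicate at 10 uM against M. tuberculosis-infected THP-1 macrophages, 4 days at 37 C. THP-1 cell loss (cytotoxicity or loss of adherence) was quantified from Hoechst-stained nuclei counts by high-content imaging and normalised to the 1% DMSO control; 100 = complete loss of host cells.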

[2] = tested on: THP-1 macrophages infected with Mycobacterium tuberculosis H37Rv; test: intracellular M.tb growth inhibition relative to DMSO (0) and 4 uM bedaquiline (100); higher = stronger inhibition of intracellular bacterial growth; conditions: 10 µM; 4 days
Experimental: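 OICR kinase inhibitor library screened in duplicate at 10 uM against THP-1 macrophages (PMA-differentiated) infected with M. tuberculosis H37Rv-pTEC27 (tdTomato RFP), 4 days at 37 C. Rows with complete host cell loss (placeholder inhibition 0, cell loss 100) were removed.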

Question: For `Cc1[nH]c(/C=C2\C(=O)Nc3ccc(S(=O)(=O)N(C)c4cccc(Cl)c4)cc32)c(C)c1C(=O)N1CCN(C)CC1`, which THP-1 cell loss [1] is on record?
Answer: 65.8 ± 13%

Question: What about the “intracellular M.tb growth inhibition” value [2] of the same compound?
Answer: 41.9 ± 66%

Question: `O=C(Nc1cccc(Nc2ncc(Br)c(NCCc3cnc[nH]3)n2)c1)N1CCCC1` was tested. Which THP-1 cell loss [1] did it give?
Answer: 36 ± 15%

Question: And the “intracellular M.tb growth inhibition” value [2]?
Answer: -256 ± 330%

Question: `O=C(O)c1ccc2c(c1)nc(Nc1cccc(Cl)c1)c1ccncc12` was tested. Which THP-1 cell loss [1] did it give?
Answer: 66.8 ± 1.6%

Question: And the “intracellular M.tb growth inhibition” value [2]?
Answer: -112 ± 130%

Question: Which THP-1 cell loss [1] does the source give for `CCN(CCO)CCCOc1ccc2c(Nc3cc(CC(=O)Nc4cccc(F)c4)[nH]n3)ncnc2c1` here?
Answer: 7.76 ± 6.5%

Question: What about the “intracellular M.tb growth inhibition” value [2] of the same compound?
Answer: -51.3 ± 83%

Question: Which results are given for `COc1cc2ncc(-c3ccccc3)nc2cc1OC` [Tyrphostin AG-1296]?
Answer: THP-1 cell loss [1]: 0%; intracellular M.tb growth inhibition [2]: 1.21 ± 2%

Question: Which results are given for `COc1cc2c(cc1OC)-c1[nH]nc(Nc3cccc(F)c3)c1C2`?
Answer: THP-1 cell loss [1]: 27.5 ± 16%; intracellular M.tb growth inhibition [2]: 62.2 ± 12%

Question: What does the source list for `COc1cc2ncnc(Nc3cccc(Br)c3)c2cc1OC`?
Answer: THP-1 cell loss [1]: 72.7 ± 4%; intracellular M.tb growth inhibition [2]: -64 ± 39%

Question: With `COc1cc(/C=C(\C#N)C(N)=O)cc(CSc2nc3ccccc3s2)c1O` as the compound, how does the THP-1 cell loss [1] read?
Answer: 3 ± 4.2%

Question: And the “intracellular M.tb growth inhibition” value [2]?
Answer: 21 ± 6.4%

Question: With `Cc1cc(F)c(Nc2ncnc3cc(OCc4ccccc4)ccc23)cc1O` as the compound, how does the THP-1 cell loss [1] read?
Answer: 5.29 ± 7.5%

Question: What about the “intracellular M.tb growth inhibition” value [2] of the same compound?
Answer: 38.8 ± 33%

Question: For `NC1(c2ccc(-c3nc4ccn5c(=O)[nH]nc5c4cc3-c3ccccc3)cc2)CCC1`, which THP-1 cell loss [1] is on record?
Answer: 34.3 ± 6.7%

Question: What about the “intracellular M.tb growth inhibition” value [2] of the same compound?
Answer: -62.1 ± 130%

Question: `CC(C)(C)c1cc(NC(=O)Nc2ccc(-c3cn4c(n3)sc3cc(OCCN5CCOCC5)ccc34)cc2)no1` was tested. Which THP-1 cell loss [1] did it give?
Answer: 82.1 ± 1.3%

Question: And the “intracellular M.tb growth inhibition” value [2]?
Answer: 85.7 ± 43%

Question: Which results are given for `N#Cc1c(NC(=O)c2cccc3ccccc23)sc2c1CCCC2`?
Answer: THP-1 cell loss [1]: 60.6 ± 15%; intracellular M.tb growth inhibition [2]: -226 ± 330%

Question: What does the source list for `CO[C@@H](C(=O)N1Cc2[nH]nc(NC(=O)c3ccc(N4CCN(C)CC4)cc3)c2C1)c1ccccc1`?
Answer: THP-1 cell loss [1]: 19.1 ± 3.7%; intracellular M.tb growth inhibition [2]: -228 ± 250%

Question: Which THP-1 cell loss [1] does the source give for `Cc1ccc(NC(=O)c2ccc(CN3CCN(C)CC3)cc2)cc1Nc1nccc(-c2cccnc2)n1` [Imatinib Mesylate] here?
Answer: 9.14 ± 13%

Question: And the “intracellular M.tb growth inhibition” value [2]?
Answer: 54.9 ± 5%

Question: `CCc1cc(Nc2nccc(-c3c(-c4ccc(OC)c(C(=O)Nc5c(F)cccc5F)c4)nc4ccccn34)n2)c(OC)cc1N1CCC(N2CCN(S(C)(=O)=O)CC2)CC1` was tested. Which THP-1 cell loss [1] did it give?
Answer: 10.9 ± 13%

Question: And the “intracellular M.tb growth inhibition” value [2]?
Answer: -49.9 ± 68%

Question: For `CC(C)N(CCC(=O)c1ccc2ccccc2c1)Cc1ccccc1`, which THP-1 cell loss [1] is on record?
Answer: 3.99 ± 5.6%

Question: And the “intracellular M.tb growth inhibition” value [2]?
Answer: 22.8 ± 6.8%

Question: With `OCCn1cc(-c2ccc3c(c2)CC/C3=N\O)c(-c2ccncc2)n1` as the compound, how does the THP-1 cell loss [1] read?
Answer: 9.27 ± 7.9%

Question: What about the “intracellular M.tb growth inhibition” value [2] of the same compound?
Answer: -91.1 ± 160%

Question: Which THP-1 cell loss [1] does the source give for `N#CC(=C(/N)Sc1ccccc1N)/C(C#N)=C(/N)Sc1ccccc1N` here?
Answer: 39.2 ± 23%

Question: And the “intracellular M.tb growth inhibition” value [2]?
Answer: 13.3 ± 58%

Question: How did the THP-1 cell loss [1] turn out when `O=C1NC(=O)/C(=C/c2ccc(-c3ccc(F)cc3O)o2)S1` was run?
Answer: 39.7 ± 23%

Question: What about the “intracellular M.tb growth inhibition” value [2] of the same compound?
Answer: 25.3 ± 6.9%

Question: With `COc1ccc(OC)c2c(=S)c3ccccc3[nH]c12` as the compound, how does the THP-1 cell loss [1] read?
Answer: 9.79 ± 3.8%

Question: What about the “intracellular M.tb growth inhibition” value [2] of the same compound?
Answer: -14.9 ± 44%

Question: How did the THP-1 cell loss [1] turn out when `C=CC(=O)Nc1cccc(Oc2nc(Nc3ccc(N4CCN(C)CC4)cc3OC)ncc2Cl)c1` was run?
Answer: 42.4 ± 7.4%

Question: And the “intracellular M.tb growth inhibition” value [2]?
Answer: -39 ± 120%

Question: What does the source list for `O=C(Nc1ccc(-c2cn[nH]c2)cc1)C1COc2ccccc2O1` (stereo unspecified) [Rho Kinase Inhibitor V]?
Answer: THP-1 cell loss [1]: 6.82 ± 9.6%; intracellular M.tb growth inhibition [2]: 27.7 ± 10%

Question: What does the source list for `CN1CCC(Nc2ncc3ncnc(Nc4ccc(F)c(Cl)c4)c3n2)CC1` [BIBX 1382 dihydrochloride]?
Answer: THP-1 cell loss [1]: 17.8 ± 14%; intracellular M.tb growth inhibition [2]: 64.2 ± 13%

Question: `O=C1NC(=O)C(c2ccccc2[N+](=O)[O-])=C1Nc1ccc(O)c(Cl)c1` was tested. Which THP-1 cell loss [1] did it give?
Answer: 3.73 ± 5.3%

Question: What about the “intracellular M.tb growth inhibition” value [2] of the same compound?
Answer: -38.8 ± 82%

Question: How did the THP-1 cell loss [1] turn out when `Cc1cccc(-c2nn(C(=S)Nc3ccccc3)cc2-c2ccnc3ccccc23)n1` was run?
Answer: 2.37 ± 3.4%

Question: What about the “intracellular M.tb growth inhibition” value [2] of the same compound?
Answer: 17.7 ± 18%

Question: With `CC(C)c1cnn2c(NCc3ccccc3)cc(NCCCCCCN)nc12` [BS-181 hydrochloride] as the compound, how does the THP-1 cell loss [1] read?
Answer: 90.8 ± 13%

Question: And the “intracellular M.tb growth inhibition” value [2]?
Answer: 3.6 ± 5.1%

Question: For `COc1cc(F)c(F)c(Nc2ccc(I)cc2F)c1NS(=O)(=O)C1(C[C@H](O)CO)CC1`, which THP-1 cell loss [1] is on record?
Answer: 84.9 ± 1%

Question: And the “intracellular M.tb growth inhibition” value [2]?
Answer: 44.7 ± 27%

Question: With `CCCOc1ccc(/C=C2/SC(=O)NC2=O)cc1` [PIM1/2 Kinase Inhibitor VI] as the compound, how does the THP-1 cell loss [1] read?
Answer: 4.36 ± 6.2%

Question: What about the “intracellular M.tb growth inhibition” value [2] of the same compound?
Answer: 24.9 ± 13%

Question: How did the THP-1 cell loss [1] turn out when `NS(=O)(=O)c1nn2cc(-c3ccccc3)nc2s1` was run?
Answer: 5.48 ± 7.7%

Question: And the “intracellular M.tb growth inhibition” value [2]?
Answer: 42.3 ± 16%

Question: `FC(F)(F)c1ccc(/C=C/c2nc(COc3ccc(CCCCn4ccnn4)cc3)co2)cc1` [Mubritinib] was tested. Which THP-1 cell loss [1] did it give?
Answer: 51 ± 24%

Question: What about the “intracellular M.tb growth inhibition” value [2] of the same compound?
Answer: -50.5 ± 170%

Question: How did the THP-1 cell loss [1] turn out when `O=C(O)c1cc(N(Cc2ccccc2O)Cc2cc(O)ccc2O)ccc1O` [Lavendustin A] was run?
Answer: 4.39 ± 6.2%

Question: And the “intracellular M.tb growth inhibition” value [2]?
Answer: 10.4 ± 41%

Question: What does the source list for `Cc1cc(N2CCOCC2)cc2[nH]c(-c3c(NC[C@@H](O)c4cccc(Cl)c4)cc[nH]c3=O)nc12`?
Answer: THP-1 cell loss [1]: 21.7 ± 10%; intracellular M.tb growth inhibition [2]: -36.6 ± 15%

Question: With `COc1ccc2c3n(c(=NC(=O)c4cccnc4)nc2c1OC)CCN3` as the compound, how does the THP-1 cell loss [1] read?
Answer: 32.5 ± 0.91%

Question: And the “intracellular M.tb growth inhibition” value [2]?
Answer: -0.0325 ± 8.7%
